In the library only some 2.9% were active in any assay of this set; here they are far more common.
Pol eta inh-1: qHTS for Inhibitors of Polymerase Eta; recombinant Pol eta, fluorescent DNA replication assay; Potency, µM (highest dose often 114 µM), inactives show at the highest dose activity change, negative = inhibition, most hits filed as inhibitors; actives 1.2% (n = 390,000); DNA polymerase eta (Homo sapiens), Q9Y253; AID 588591, 2011; note: potency is the fitted concentration of half-maximal effect; % is set by controls: 0 for no effect and ±100 for the full control effect
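Pol eta at 10 nM preincubated with compounds 15 min at room temperature; reaction started with fluorescent substrate (50 nM final) and read kinetically at 0 and 10 min.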
12-LOX inh: Primary qHTS assay for inhibitors of human arachidonate 12S-lipoxygenase (ALOX12): Round 2; purified 12hLO, xylenol orange hydroperoxide absorbance; Potency, µM (series often up to 108 µM), for the others: top-dose activity change, negative = inhibition, hits mostly inhibitors; actives 1.1% (n = 580,000); AID 1671190, 2021; note: potency is the fitted concentration of half-maximal effect; % is set by controls: 0 for no effect and ±100 for the full control effect
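Hydroperoxide product was detected by ferrous iron/xylenol orange as the 573 to 405 nm absorbance ratio. Arachidonic acid at 40 uM (final) was turned over for 30 min at room temperature by 150 nM human 12hLO, pH 7.0 Hepes buffer, after 15 min compound preincubation.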
Pol iota inh: qHTS for Inhibitors of Polymerase Iota; DNA polymerase iota (Homo sapiens), Q9UNA4; Pol iota fluorescent replication assay, 10 min; Potency, µM (series often up to 115 µM), inactives show at the top dose activity, negative = inhibition, actives largely listed as inhibitors; actives 1% (n = 390,000); AID 588590, 2011; note: potency is the fitted concentration of half-maximal effect
Target sequence (Q9UNA4 whole entry, looked up): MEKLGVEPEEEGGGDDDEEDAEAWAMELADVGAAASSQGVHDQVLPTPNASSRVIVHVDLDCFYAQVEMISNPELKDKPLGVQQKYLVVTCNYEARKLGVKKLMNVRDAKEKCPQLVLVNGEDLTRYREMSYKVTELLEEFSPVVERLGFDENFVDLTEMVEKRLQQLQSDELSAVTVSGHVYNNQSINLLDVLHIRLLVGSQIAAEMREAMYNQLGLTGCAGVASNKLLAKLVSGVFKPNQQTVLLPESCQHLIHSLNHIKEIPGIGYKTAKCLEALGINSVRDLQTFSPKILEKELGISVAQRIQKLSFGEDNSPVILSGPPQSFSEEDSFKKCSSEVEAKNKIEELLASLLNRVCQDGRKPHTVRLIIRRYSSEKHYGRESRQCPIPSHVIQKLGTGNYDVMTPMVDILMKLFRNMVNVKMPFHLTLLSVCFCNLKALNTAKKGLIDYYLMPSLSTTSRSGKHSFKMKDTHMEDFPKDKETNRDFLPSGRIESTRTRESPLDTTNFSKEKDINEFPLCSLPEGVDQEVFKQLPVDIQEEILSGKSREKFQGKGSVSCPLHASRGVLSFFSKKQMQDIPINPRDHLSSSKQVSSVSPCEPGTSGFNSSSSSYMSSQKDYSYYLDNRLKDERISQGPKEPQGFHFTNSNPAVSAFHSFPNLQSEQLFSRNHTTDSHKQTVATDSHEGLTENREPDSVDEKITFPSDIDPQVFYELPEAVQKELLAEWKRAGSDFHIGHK
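Fluorescent replication assay read twice, at 0 min and 10 min after adding 50 nM (final) substrate. Enzyme (10 nM) and compounds were first incubated 15 min at room temperature; enzyme-free buffer wells were negative controls.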
PI5P4K alpha inh: qHTS for Inhibitors of phosphatidylinositol 5-phosphate 4-kinase (PI5P4K); Phosphatidylinositol 5-phosphate 4-kinase type-2 alpha (Homo sapiens), P48426; PI5P4Kalpha enzyme, ADP-Glo luminescence, 60 min; hits give low values; max response, %; actives 1.2% (n = 330,000); AID 652105, 2013; active = max response of -50% or lower; inconclusive = between -30% and -50%; inactive = -30% or higher; note: value at the top dose of about 77 µM; % is set by controls: 0 for no effect and ±100 for the full control effect
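Compounds were pin-transferred onto PI5P4Kalpha and substrate in HEPES pH 7.4 buffer with EGTA, CHAPS and 5% DMSO. ATP (5 microM final) started the reaction, which ran 60 minutes at room temperature before ADP-Glo detection.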
Pol kappa inh-1: qHTS for Inhibitors of Polymerase Kappa. purified Pol kappa, fluorescent DNA synthesis assay, 10 min. actives 0.53% (n = 400,000). Potency, µM (titrated, usually from 107 µM), inactives show top-dose activity, negative = inhibition, most hits filed as inhibitors; note: potency is the fitted concentration of half-maximal effect; % is set by controls: 0 for no effect and ±100 for the full control effect
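Activity was followed as the change in fluorescence between reads at 0 and 10 min after starting the reaction with 50 nM substrate. Beforehand, 10 nM polymerase had been preincubated with compound for 15 min at room temperature.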
Pol beta inh: qHTS Assay for Inhibitors of DNA Polymerase Beta | actives 1.3% (n = 340,000) | Pol beta primer extension/strand displacement, fluorescence kinetic | Potency, µM (series often up to 114 µM), for inactives: at the highest dose activity change, negative = inhibition, hits mostly inhibitors | P06746; note: potency is the fitted concentration of half-maximal effect; % is set by controls: 0 for no effect and ±100 for the full control effect
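Curves were derived by four-parameter Hill fits of normalized qHTS data. The kinetic fluorescent primer-extension read was taken at 0 and 10 min after 50 nM substrate, following a 15 min room-temperature preincubation of 10 nM enzyme with compounds.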
GALK confirm: Confirmation Assay for Inhibitors of Human Galactokinase (GALK); shares compounds with Pol eta inh-1; purified GALK, Kinase-Glo ATP depletion luminescence; Potency, µM (highest dose often 115 µM), for inactives: top-dose activity, negative = inhibition, most hits filed as inhibitors; actives 70% (n = 150)
GALK redox cs: Confirmatory Assay for Inhibitors of Human Galactokinase (GALK): Phenol-HRP redox assay counterscreen | actives 40% (n = 150) | shares compounds with Pol eta inh-1 | Potency, µM (top dose mostly 115 µM), for the others: at the highest dose activity change, negative = H2O2 signal, actives largely listed as inhibitors | Phenol red-HRP H2O2 redox cycling, absorbance 600 nm
HEK293 tox: Secondary Assay for Inhibitors of Human Galactokinase (GALK): HEK-293 Cell Viability Assay; shares compounds with Pol eta inh-1; HEK-293 viability, ATP luminescence (CellTiter-Glo), 24/48 h; Potency, µM (series often up to 46.1 µM), without a hit: top-dose activity change, negative = cytotoxicity, actives largely listed as inhibitors; actives 10% (n = 170); AID 2547, 2010; note: potency is the fitted concentration of half-maximal effect; % is set by controls: 0 for no effect and ±100 for the full control effect
Pol kappa inh-2: qHTS for Inhibitors of Polymerase Kappa: Confirmatory Assay for Cherry-picked Compounds. shares compounds with Pol eta inh-1. purified Pol-kappa, fluorescent strand-displacement substrate. Potency, µM, usual class: inhibitors. actives 76% (n = 920); note: potency is the fitted concentration of half-maximal effect
Pol eta inh-2: qHTS for Inhibitors of Polymerase Eta: Confirmatory Assay for Cherry-picked Compounds. shares compounds with Pol eta inh-1. AID 720502, 2013. Pol eta primer extension, TAMRA/BHQ fluorescence, 10 min. Potency, µM, most hits filed as inhibitors. actives 64% (n = 2,600); note: potency is the fitted concentration of half-maximal effect
* marks the source's active call; other numbers are inactive results; ? = inconclusive; · = not tested or not shown; ! = repeats disagree; [ ] = remark or other dose. Unless noted, calls come from the whole dose curve; as a rule, active = well fitted curve in the direction sought with a large enough effect; inconclusive = small, poorly fitted or top-dose-only effect, or another doubt; inactive = no such curve, though single readings can be large; an effect the other way counts as inactive or inconclusive.

SMILES	Pol eta inh-1	12-LOX inh	Pol iota inh	PI5P4K alpha inh	Pol kappa inh-1	Pol beta inh	Pol eta inh-2	others
O=C(NCCc1ccccc1F)C1CC=CCC1 (centres undefined)	·	35%	·	·	·	·	·
COc1cccc(/C=C2/C(=O)NN(c3ccc(F)cc3)C2=O)c1	-5%	?	?	-15	-11%	-25%	·
Nc1ccc(C(CC(=O)O)n2cccc2)cc1 (centres undefined)	25µM*	-10%	40µM*	-12	45µM*	?	34*
CC(C(=O)N1CCNC1=O)N(C)Cc1ccc(Cl)cc1 (centres undefined)	·	4%	·	·	·	·	·
CCOc1ccc(-c2cc(C)n3nc(C(N)=O)cc3n2)cc1	22µM*	?	28µM*	?	-18%	?	?
CCN(CC)CCNS(=O)(=O)c1ccc2[nH]cc(C(=O)O)c(=O)c2c1	22µM*	-6%	?	·	?	18µM*	27*
CCOC(=O)C1=C(C)OC(n2cccc2)=C(C#N)C1c1ccc(OC)c(OC)c1OC (centres undefined)	·	-30%	·	·	·	·	·
CC(=O)Oc1cc(C(=O)OCC(=O)NC23CC4CC(CC(C4)C2)C3)cc(OC(C)=O)c1OC(C)=O	3.2µM*	?	?	?	18µM*	·	9.5*	Pol kappa inh-2=8.4*
Cc1sc(/N=C/c2cccc3ccccc23)c(C#N)c1C	·	-67%	·	·	·	·	·
O=C(CN1CCN(c2ccccc2)CC1)NCC(F)(F)F	·	13%	·	·	·	·	·
COc1ccc(S(=O)(=O)Nc2ccccc2C(=O)NCc2ccco2)cc1	-15%	0%	?	-20	-1%	-14%	·
Cc1cc(OCCCSc2nc(-c3ccc(C(C)(C)C)cc3)nc3cc(=O)[nH]n23)ccc1Cl	79µM*	-2%	?	·	?	40µM*	?
O=C(O)c1c(C(=O)O)c(-c2ccc(Cl)c(Cl)c2)n2c1CSC2	50µM*	?	?	-29	-45%	?	·	Pol kappa inh-2=38*
O=C(c1cc2cc([N+](=O)[O-])ccc2oc1=O)N1CCN(c2ccccc2F)CC1	·	-2%	·	·	·	·	·
CC(=O)NCCC(=O)Nc1ccc2c(c1)CCC2	·	3%	·	·	·	·	·
CCN1C(=O)CCN(Cc2cn(C)c3ccc(OC)cc23)CC12CCOCC2	·	3%	·	·	·	·	·
Cc1[nH]c2ccccc2c1C1N=C(N)Nc2nc3ccccc3n21 (centres undefined)	·	-1%	·	·	·	·	·
Cc1ccc(CNC(=O)CN2c3cccc4cccc(c34)S2(=O)=O)cc1	-18%	-14%	63%	-21	6%	·	·
CC[C@@H](C)CN1C(=O)N[C@@H](c2ccccc2)C(C(C)=O)=C1C	22µM*	?	14µM*	?	?	·	76*
Cc1ccc(C)c(OCC(=O)Nc2cc(NC(=O)COc3cc(C)ccc3C)cc(C(=O)O)c2)c1	50µM*	?	?	0	-13%	0%	67*
O=C(NCCN1CCC(n2c(=O)[nH]c3ccccc32)CC1)c1ccccc1	·	-57%	·	-5	·	·	·
Cc1ccc(-c2[nH]c3c(c2-c2c(-n4cccc4)n(C)c(=O)[nH]c2=O)c(=O)[nH]c(=O)n3C)cc1	?	-15%	0%	·	-6%	-1%	·
CC(C)C(CC(=O)NCc1ccco1)c1ccco1 (centres undefined)	18µM*	9%	?	-13	?	?	?
Cc1noc(C)c1COc1ccc(C(=O)OCC(=O)N2c3ccccc3NC(=O)C2(C)C)cc1	7.1µM*	34%	?	?	?	22µM*	·	Pol kappa inh-2=34*
c1csc(-c2nnc(COc3ccc(-n4cnnn4)cc3)o2)c1	·	-8%	·	·	·	·	·
SMILES	Pol eta inh-1	12-LOX inh	Pol iota inh	PI5P4K alpha inh	Pol kappa inh-1	Pol beta inh	Pol eta inh-2	others
CC(C)(C)c1nc(C(=O)NCc2ccc(F)cc2)n2ccncc12	·	0%[6.33 µM]	·	·	·	·	·
Cc1ccc(NC(=S)NNC(=S)Nc2ccc(C)cc2)cc1	-14%	?	8%	-28	-5%	·	·
O=C(CSc1nc(-c2ccccc2)nc2cc(=O)[nH]n12)Nc1ccccc1	-2%	-14%	?	·	-9%[60.1 µM]	?	·
COc1ccc(OCc2nc3c4c(C)c(C)n(CCCN(C)C)c4ncn3n2)cc1	·	1%	·	·	·	·	·
COc1ccc(C(=O)NCC(=O)OCC(=O)Nc2sccc2C#N)cc1OC	50µM*	-3%	-75%	-58*	?	?	?
COC(=O)c1c(C)[nH]c(C(=O)COc2ccc3ccc(=O)oc3c2)c1C	45µM*	?	?	-5	-38%	·	?
CCN(CC(=O)Nc1ccc(NC(C)=O)cc1)C(=O)CSc1ncnc2sc(C)c(C)c12	?	-18%	?	?	-18%	·	?
Cc1ccc(C)c(CN2CCN(c3nc4c(c(=O)[nH]c(=O)n4C)n3C/C=C/c3ccccc3)CC2)c1	·	0%	·	·	·	·	·

Screening data from PubChem.
